PubChem BioAssay (NCATS)
Records with an inconclusive call do not appear. Calls of active or inactive are those of the source. Calls follow the shape of the dose curve; as a rule, active = well fitted cell-killing curve with a large enough effect; inconclusive = small, poorly fitted or top-dose-only effect; inactive = flat fitted curve, though single readings scatter. *1 amine or outer side, *2 acyl side, *3 side chain or, on linkers, in order; H or OH if unused. Where a SMILES comes first, the peptide text is derived from it. Bridges are numbered along the chain shown (N, C = ends). [ ]: non-standard residue; d: D form. The star is where a group is joined. ξ: configuration not given here. ξhTyr(3S-OH,4S-OH,3'-OSO3H) = NC(C(=O)O)[C@H](O)[C@@H](O)c1ccc(O)c(OS(=O)(=O)O)c1; Orn(4R-OH,5R-OH) = O=C([C@H](C[C@@H](O)[C@@H](O)N[*:3])N[*:1])[*:2]; X2 = CCCCCOc1ccc(-c2cc(-c3ccc(C(=O)*)cc3)no2)cc1; X3 = C[C@H]1CN([*:1])C(C(=O)[*:2])[C@H]1O; ξGln(3R-OH) = NC(=O)C[C@@H](O)C(N)C(=O)O; ξPro(4R-OH) = O=C(O)C1C[C@@H](O)CN1; ξThr(3R) = C[C@@H](O)C(N)C(=O)O

Experiment: HepG2 cells viability qHTS for Zika virus inhibitors (AID 1347168)
Details: Zika counter-screen; series mostly up to 45.9 µM; activity change, negative = cytotoxicity: at the top concentration
In short: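 Cells seeded at 2.5 x 10^5 cells/mL in DMEM with 4% FBS and attached overnight at 37 degrees C, then exposed to compound for 24 to 48 hours. Viability read as ATP content by CellTiter Glo luminescence.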
% is scaled to controls: 0 for no effect and ±100 for the full control effect.

| Compound | activity change, negative = cytotoxicity |
| --- | --- |
| CC(=O)OC12CC(C)C(OC(=O)c3ccccc3)C1/C=C(/C)C(OC(=O)c1ccccc1)CC(=O)C(C)(C)/C=C/C(C)C2=O (centres undefined) | 3.56% [at 15.3 µM] (inactive) |
| O=C1NC(=O)/C(=C/c2cccc(C(F)(F)F)c2)S1 | -2.82% (inactive) |
| O=C(O)C1(c2ccc(-c3ccc(Cl)c(Cl)c3)c(F)c2)CC1 | 10.3% (inactive) |
| CCc1nnc(NS(=O)(=O)c2ccc(NC(=S)NC(=O)/C=C/c3ccc(F)cc3)cc2)s1 | 4.53% (inactive) |
| CC1C(O)C(O)C2C(C(=O)OCCc3ccc(O)cc3)=COC(O[C@@H]3O[C@H](CO)[C@@H](O)[C@H](O)[C@H]3O)C12 (some centres undefined) | -6.98% [at 26.9 µM] (inactive) |
| COc1cc(C)c(C(=O)OC2C(C)OC(OC3CCC(C)C4C3C=C(C)C3/C(C)=C\CC/C(C)=C/C5(C)C=C(C(=O)O)C(C)CC56OC(=O)/C(=C(\O)C34C)C6=O)C(O)C2O)c(OC)c1 (centres undefined) | -5.43% [at 15.3 µM] (inactive) |
| Cc1ccccc1NC(=O)Nc1ccc(CN2C(=O)N([C@@H](CC(C)C)C(=O)N[C@@H](CC(=O)O)c3ccccc3)C(=O)C2(C)C)cc1 | -2.3% (inactive) |
| COc1cc(Nc2nc3ccccc3nc2NS(=O)(=O)c2cccc(NC(=O)c3ccc(C)c(OC)c3)c2)cc(OC)c1 | 12.9% (inactive) |
| C=CC1(C)C=C2CC[C@H]3[C@@](C)(C(=O)O)CCC[C@]3(C)C2CC1 (some centres undefined) | 5.24% [at 26.9 µM] (inactive) |
| COc1cc(Nc2ccc([N+](=O)[O-])cc2C(=O)O)cc2ccccc12 | -8.99% (inactive) |
| COc1cc2c(c(O)c1OC/C=C(\C)CC/C=C(/C)CCC=C(C)C)CN(C(CCC(=O)O)C(=O)O)C2=O (centres undefined) | 2.72% [at 26.9 µM] (inactive) |
| C/C(=C\CCC(C)CCO)C(=O)OC[C@H]1O[C@@H](O[C@@H]2OC=C(C(=O)O)[C@H]3CC[C@](C)(O)[C@@H]23)C(O)[C@@H](O)C1O (some centres undefined) | 4.91% [at 26.9 µM] (inactive) |
| C=C1C2CCC3C(CCC4[C@@]3(C)CCC[C@@]4(C)C(=O)O)(C2)[C@@H]1OC(=O)/C(C)=C\C (some centres undefined) | 2.51% [at 26.9 µM] (inactive) |
| O=C(O)CC1CCC(c2ccc(-c3ccc(Nc4ccc(C(F)(F)F)nc4)cn3)cc2)CC1 (centres undefined) | 17.1% (inactive) |
| O=C(Nc1ccccc1)Nc1ccc(-c2ccc(C(=O)C3CCCC3C(=O)O)cc2)cc1 (centres undefined) | -0.184% (inactive) |
| C=C1CCC2C(C)(C)CCC[C@]2(C)[C@H]1CC/C(C)=C/C(=O)O (some centres undefined) | -2.13% (inactive) |
| Cc1ccc([C@@H]2CC=C(C(=O)O)[C@H](c3ccc(C(C)(C)C)cc3)N2S(=O)(=O)c2ccc(C)cc2)cc1 | 2.49% (inactive) |
| Cc1ccc2[nH]c(=O)c(C3=NN(C(=O)CCC(=O)O)C(c4ccc(Br)cc4)C3)c(-c3ccccc3)c2c1 (centres undefined) | 1.25% (inactive) |
| C/C=C/C=C/C=C/C(=O)O[C@@H]1[C@@H](OC)C2=C(C(=O)N(C(CCC(=O)O)C(=O)O)C2)[C@@]2(C)CCCC(C)(C)[C@H]12 (some centres undefined) | 6.07% [at 26.9 µM] (inactive) |
| COc1cccc(CNc2ccc(S(=O)(=O)Nc3nc4ccccc4s3)cc2)c1O | 2.44% (inactive) |
| CC1(C)CC=C(c2cnc3ccccc3c2)c2cc(C(=O)Nc3ccc(C(=O)O)cc3)ccc21 | 19.1% (inactive) |
| CCCCCOc1ccc(-c2cc(-c3ccc(C(=O)N[C@H]4C[C@@H](O)[C@@H](O)NC(=O)C5[C@@H](O)[C@@H](C)CN5C(=O)C([C@H](O)CC(N)=O)NC(=O)C([C@H](O)[C@@H](O)c5ccc(O)c(OS(=O)(=O)O)c5)NC(=O)C5C[C@@H](O)CN5C(=O)C([C@@H](C)O)NC4=O)cc3)no2)cc1 (stereo partly drawn) (X2-[Orn(4R-OH,5R-OH)][ξThr(3R)][ξPro(4R-OH)][ξhTyr(3S-OH,4S-OH,3'-OSO3H)][ξGln(3R-OH)][X3]; lactam 1-C) | -4.64% [at 26.9 µM] (inactive) |
| COc1cc(/C=C/c2ccccc2)c(C(=O)O)c(O)c1CC=C(C)C | 2.67% [at 26.9 µM] (inactive) |
| C=C1C2CCC3CC2(CC(O)C2(O)C1CC(OC1OC(CO)C(O)C(O)C1O)C2(C)C)CC3(C)O (centres undefined) | 8.64% [at 26.9 µM] (inactive) |
| Cc1cc(C)c2nc(-c3ccccn3)cc(C(=O)Nc3ccc(S(=O)(=O)Nc4onc(C)c4C)cc3)c2c1 | 4.25% (inactive) |
| COc1cnc(-c2ccc(Cn3c(CC(C)(C)C(=O)O)c(SC(C)(C)C)c4cc(OC[C@@H]5Cc6ccccc6N5C(C)=O)ccc43)cc2)nc1 | 1.41% [at 26.9 µM] (inactive) |
| CC(C)CC(c1c(O)c(C=O)c(O)c(C=O)c1O)C1CCC(C)(O)C2CC(C(C)(C)O)CCC12C (centres undefined) | -5.35% [at 26.9 µM] (inactive) |
| COc1cccc(OC)c1-c1cc(C(=O)N[C@@H](CC(C)C)C(=O)O)nn1-c1ccnc2cc(Cl)ccc12 | 4.7% (inactive) |
| CCOc1ccc(-c2cc(NC(=O)c3c(F)cccc3F)c(C(=O)O)s2)cc1 | 0.556% (inactive) |
| C/C(=C\CC/C(C)=C/CC[C@]1(C)CCc2cc(O)cc(C)c2O1)CC/C=C(\C)C(=O)O | 2.43% [at 26.9 µM] (inactive) |

Experiment: OV-KATE Cancer Cell Toxicity qHTS against the NCATS CANVASS Library (AID 1347345)
Details: OV-KATE cells viability, CellTiter-Glo luminescence, 72 h; series mostly up to 38.3 µM; activity change, negative = cytotoxicity: at the top concentration
Text: Natural products and their derivatives continue to be wellsprings of nascent therapeutic potential. However, many laboratories have limited resources for biological evaluation, leaving their previously isolated or synthesized compounds largely or completely untested. To address this issue, the Canvass library of natural products was assembled (https://tripod.nih.gov/canvass), in collaboration with academic and industry researchers, for quantitative high-throughput screening (qHTS) across a diverse set of cell-based and biochemical assays. The pure (>85% purity by liquid chromatography/mass spectrometry [LC/MS]) Canvass library of 346 natural products were submitted by 45 academic laboratories and companies around the world. We collected pure natural products to circumvent deconvolution and structure elucidation due to time and resource limitations. The library was formatted into 1536-well plates and evaluated in 50 qHTS (in an 11-pnt concentration series) bioassays with broad scope of disease-relevant mechanisms. The resulting data set from 50 different assays was then systematically analyzed to identify overall trends and specific natural products with interesting biological activities. Reported herein are the results of each individual qHTS and their corresponding assay protocol. National Center for Advancing Translational Sciences (NCATS), Rockville, MD National Institute of Health (NIH), Bethesda, Maryland
Cancer Cell Toxicity protocol for cell lines COV-362, OV-KATE, OV-SAHO, UWB1.289, UWB1.289-WTBRCA1, HEK-293, HPAF-II, Panc-1005, SW1088, or U-118MG. 1. In a 1536 well, white solid bottom tissue culture plates (Corning 7494), corresponding cells (COV-362, OV-KATE, OV-SAHO, UWB1.289, UWB1.289-WTBRCA1, HEK-293, HPAF-II, Panc-1005, SW1088, or U-118MG) were dispensed in each well at a final concentration of 1000 cells / well (6uL volume) using the Multidrop Combi (Thermo Fisher Scientific) dispenser. 2. The plates were incubated for 4 hours at 37 degrees C/5% CO2/95% Rh. 3. Compounds were pin transferred (~23nL volume) via Wako Pin-tool (Wako Automation, Richmond VA) equipped with a 1536 pin head. The assay plates were treated with compounds in an 11-pnt concentration series with a final concentration range of […] to 85uM. 4. Bortezomib was used as a single dose control (0.5mM column 4, rows 1 - 32) at a final concentration of 1.9uM and as a 16pnt titration (1mM; 1:2 dilution; 16-points; n = 2; column 3, rows 1 - 32) with final concentration range of 0.1nM - 3.8uM. 5. The assay plates were incubated for 72 hours at 37 degrees C/5% CO2/95% Rh. 6. […] Luminescence signal was acquired via the ViewLux plate reader (PerkinElmer) using a clear filter, 2 second exposure and 2x binning settings.

| Compound | activity change, negative = cytotoxicity |
| --- | --- |
| CC(=O)O[C@H]1C[C@@]2(C)[C@@H](CC[C@H]3[C@@]4(C)C=CC(=O)[C@@H](C)[C@@H]4[C@H](OC(C)=O)C(=O)[C@@]32C)/C1=C(\CCC=C(C)C)C(=O)O | -8.28% (inactive) |
| O=C(/C=C/C=C/c1ccc2c(c1)OCO2)N1CCCCC1 | -16% [at 76 µM] (inactive) |
| CC(C)c1ccc2c(c1)CCC1[C@](C)(C(=O)O)CCC[C@]21C (some centres undefined) | 1.83% (inactive) |
| C/C(=C\CC/C(C)=C/CC[C@]1(C)CCc2cc(O)cc(C)c2O1)CC/C=C(\C)C(=O)O | 1.62% (inactive) |
